This passage reports composite z-score and z-score results from PubChem BioAssay.

The source made the active and inactive calls.

For experiment [1], the system named is Plasmodium falciparum Sir2 (PF13_0152, Sir2A). Kind of experiment: pfSir2 binders on small-molecule microarrays, primary screen, biochemical, small-molecule microarray, 635 nm fluorescence (AID 1098).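 Note: score merges spot fluorescence intensity with its signal-to-noise ratio.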 Conditions: small-molecule microarray binding, fluorescence 635 nm; higher = more signal.
A short description of experiment [2]: small-molecule microarray binders of probe aDKK1, primary screen, biochemical, biotinylated probe, 635/667 nm fluorescence (AID 1099).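 Note: score merges 667nm spot fluorescence with signal to noise across triplicate slides.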 As to conditions: higher = more signal.
Experiment [3] in a line: small-molecule microarray binders of probe aCHRDL2, primary screen, biochemical, biotinylated probe, 635/667 nm fluorescence (AID 1100). As to conditions: higher = more signal.
Experiment [4] is described as follows: splicing luciferase reporter signal modulators, primary screen, spliceosome inhibition project, cell-based, HEK293, splice +/- reporter (AID 1101).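 Note: HEK293 cells carrying a splicing-competent luciferase reporter gene; test concentration not given here.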 Conditions: luminescence, 24 h, higher = more signal, called active from +8 up or from −8 down. (Reporter assays use an easily measured gene product as a stand-in for the process of interest.)
Experiment [5] addresses Fibroblast growth factor 10 (Homo sapiens) (UniProt O15520). Nature of the experiment: FGF10 binders on small-molecule microarrays, primary screen, biochemical, small-molecule microarray, 635 nm fluorescence (AID 1102). As to conditions: FGF10 binding, fluorescence 635 nm, higher = more signal.
Experiment [6] concerns glycogen synthase kinase-3 (GSK3A per assay name; protocol says GSK3B). Kind of experiment: GSK3 binders on small-molecule microarrays, primary screen, biochemical, small-molecule microarray, 635 nm fluorescence, GSK3A (AID 1103). Note: the record names both GSK3A and GSK3B. Conditions: small-molecule microarray binding, fluorescence 635 nm; higher = more signal.
The target of experiment [7] is Epidermal growth factor receptor (Homo sapiens) (UniProt P00533). Kind of experiment: EGFR binders on small-molecule microarrays, primary screen, biochemical, small-molecule microarray, 635 nm fluorescence (AID 1104).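 Note: score merges 667 nm emission intensity with spot signal to noise over triplicate slides.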 Conditions: EGFR binding, higher = more signal.
Experiment [8] concerns the target Follistatin-related protein 3 (Homo sapiens) (UniProt O95633). Nature of the experiment: FSTL3 binders on small-molecule microarrays, primary screen, biochemical, small-molecule microarray, 635 nm fluorescence (AID 1105).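 Note: score merges emission near 667 nm and signal to noise per printed spot across three slides.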 Conditions: FSTL3 binding, higher = more signal.
Experiment [9] deals with Dickkopf-related protein 1 (Homo sapiens) (UniProt O94907). Nature of the experiment: DKK1 binders on small-molecule microarrays, primary screen, biochemical, small-molecule microarray, 635 nm fluorescence scan (AID 1106).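 Note: score merges emission near 667 nm with signal to noise over three replicate slides.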 Conditions: DKK1 binding, higher = more signal.
In experiment [10] the test system is Inhibin beta A chain (activin A). Kind of experiment: INHBA (activin A) binders on microarrays, primary screen, biochemical, small-molecule microarray, 635 nm fluorescence scan (AID 1107).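 Note: mouse activin A protein probed at 4.33 µg/mL on printed slides; score merges bound-protein fluorescence near 667 nm with spot signal-to-noise.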 As to conditions: small-molecule microarray binding, higher = more signal.
For experiment [11], the system named is Human papillomavirus type 1a protein E7 (residues 44-93). Nature of the experiment: HPV1a E7 fragment binders on microarrays, primary screen, biochemical, small-molecule microarray, residues 44-93, 635 nm fluorescence (AID 1108).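 Note: E7 fragment applied at 1 µg/mL in TBST for 1 h at 4 C; score combines spot fluorescence with its signal to noise ratio.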 Conditions: small-molecule microarray binding, fluorescence 635 nm; higher = more signal.
A short description of experiment [12]: modulators of HCV replicon luciferase signal, primary screen, HCV replication inhibitor project, Huh7 cells, luciferase reporter (AID 1109).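 Note: huh7 hepatoma cells harbouring a luciferase neomycin HCV replicon reporter; luciferase luminescence as measure of HCV replicon replication; test concentration not given here.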 Conditions: 48 h, higher = more signal. (Replicon systems follow genome replication, usually without infectious particles.)
Experiment [13] concerns the target Left-right determination factor 2 (Homo sapiens) (UniProt O00292). Nature of the experiment: LEFTY2 binders on small-molecule microarrays, primary screen, biochemical, small-molecule microarray, 635 nm fluorescence scan (AID 1110). Conditions: LEFTY2 binding, higher = more signal.
Experiment [14] deals with Calmodulin-1 (Homo sapiens) (UniProt P0DP23). Nature of the experiment: CALM1 binders on microarrays, EGTA buffer, profiling panel, biochemical, small-molecule microarray, Cy5-labelled CALM1 (AID 1111).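 Note: labelled calmodulin applied in Tris saline Tween buffer holding calcium plus EGTA and DTT.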 Conditions: Cy5-CALM1 binding fluorescence, higher = more signal.
Experiment [15] has the same target. Nature of the experiment: calcium-bound CALM1 binders on microarrays, profiling panel, artefact control for SMM control-protein annotation, biochemical, small-molecule microarray, Cy5-labelled CALM1, plus calcium (AID 1112).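 Note: score merges spot fluorescence with signal to noise from triplicate slides.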 As to conditions: Cy5-CALM1 binding fluorescence, higher = more signal.
Experiment [16] is described as follows: small-molecule microarray binders of probe aWnt5a, primary screen, biochemical, biotinylated probe, 635/667 nm fluorescence (AID 1113).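 Note: score merges 667 nm fluorescence intensity with signal-to-noise per printed feature.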 As to conditions: higher = more signal.
Experiment [17] can be described thus: small-molecule microarray binders of probe aShh, primary screen, biochemical, biotinylated probe, 635/667 nm fluorescence (AID 1114).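 Note: probe is biotin-labelled aShh protein from a stem cell growth factor screen; measures binding of labelled protein to compounds printed on the slide; score merges feature fluorescence at 667 nm with signal-to-noise.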 As to conditions: higher = more signal.
A short description of experiment [18]: small-molecule microarray binders of probe aNog, primary screen, biochemical, biotinylated probe, 635/667 nm fluorescence (AID 1115).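 Note: probe is biotinylated aNog protein used at 0.15 µg/mL for 1 h at 4 C; z-score combines 667 nm fluorescence of each spot with its signal to noise.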 Conditions: higher = more signal.
The target in experiment [19] is Torsin-1A-interacting protein 1 (Homo sapiens) (UniProt Q5JTV8). Kind of experiment: LAP1 binders from COS7 cell lysate, primary screen, small-molecule microarray, 635/667 nm fluorescence (AID 1116). As to conditions: COS7-hLAP1 lysate binding, 635 nm fluorescence, higher = more signal.
Experiment [20] concerns the target Alpha-bungarotoxin (Bungarus multicinctus) (UniProt P60615). Kind of experiment: alpha-bungarotoxin binders on microarray, profiling panel, artefact control for SMM control protein annotation, biochemical, small-molecule microarray, Alexa647 label, 635/667 nm fluorescence (AID 1117). Conditions: alpha-BTX-A647 binding fluorescence, higher = more signal.

Chain of Left-right determination factor 2 (Homo sapiens) (O00292 whole entry, looked up): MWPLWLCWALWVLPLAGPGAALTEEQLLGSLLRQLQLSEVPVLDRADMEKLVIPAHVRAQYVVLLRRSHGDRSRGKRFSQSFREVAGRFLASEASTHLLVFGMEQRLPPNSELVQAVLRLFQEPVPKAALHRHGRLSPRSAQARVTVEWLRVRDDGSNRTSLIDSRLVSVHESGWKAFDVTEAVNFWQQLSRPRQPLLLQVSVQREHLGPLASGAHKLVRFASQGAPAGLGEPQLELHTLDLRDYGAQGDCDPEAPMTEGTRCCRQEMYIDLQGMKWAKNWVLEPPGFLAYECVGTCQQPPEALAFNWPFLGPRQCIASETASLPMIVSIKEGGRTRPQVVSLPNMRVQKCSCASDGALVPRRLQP
Chain of Dickkopf-related protein 1 (Homo sapiens) (O94907 whole entry, looked up): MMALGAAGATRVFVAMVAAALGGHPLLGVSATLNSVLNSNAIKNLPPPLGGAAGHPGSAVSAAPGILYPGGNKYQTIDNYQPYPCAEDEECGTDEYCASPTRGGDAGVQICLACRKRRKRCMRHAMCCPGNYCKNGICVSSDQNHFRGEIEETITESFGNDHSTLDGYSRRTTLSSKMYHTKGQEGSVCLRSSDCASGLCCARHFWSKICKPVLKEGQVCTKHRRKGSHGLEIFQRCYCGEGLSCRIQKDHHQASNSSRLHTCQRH
Chain of Follistatin-related protein 3 (Homo sapiens) (O95633 whole entry, looked up): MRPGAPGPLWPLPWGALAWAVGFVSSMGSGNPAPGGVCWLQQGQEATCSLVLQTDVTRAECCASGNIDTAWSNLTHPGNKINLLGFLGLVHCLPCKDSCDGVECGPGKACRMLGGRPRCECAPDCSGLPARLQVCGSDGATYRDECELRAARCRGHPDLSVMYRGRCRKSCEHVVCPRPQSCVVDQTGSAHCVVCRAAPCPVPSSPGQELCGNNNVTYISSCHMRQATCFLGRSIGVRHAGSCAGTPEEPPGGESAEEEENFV
Chain of Torsin-1A-interacting protein 1 (Homo sapiens) (Q5JTV8 whole entry, looked up): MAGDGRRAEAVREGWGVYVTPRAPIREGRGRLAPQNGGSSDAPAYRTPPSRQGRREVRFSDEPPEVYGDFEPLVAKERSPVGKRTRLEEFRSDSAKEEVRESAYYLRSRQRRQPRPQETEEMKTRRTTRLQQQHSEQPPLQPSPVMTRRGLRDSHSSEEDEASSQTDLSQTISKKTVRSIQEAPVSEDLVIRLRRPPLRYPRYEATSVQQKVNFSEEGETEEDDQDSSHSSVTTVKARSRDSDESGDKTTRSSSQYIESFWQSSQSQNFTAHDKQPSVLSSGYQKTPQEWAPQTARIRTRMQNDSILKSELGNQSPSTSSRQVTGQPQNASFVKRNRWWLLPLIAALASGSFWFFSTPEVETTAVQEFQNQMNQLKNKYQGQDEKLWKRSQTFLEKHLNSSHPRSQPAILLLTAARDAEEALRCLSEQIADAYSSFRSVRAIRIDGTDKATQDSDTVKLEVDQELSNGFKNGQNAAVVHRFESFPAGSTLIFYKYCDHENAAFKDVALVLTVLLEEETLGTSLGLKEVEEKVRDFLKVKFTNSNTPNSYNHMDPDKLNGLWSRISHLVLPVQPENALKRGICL
Chain of Alpha-bungarotoxin (Bungarus multicinctus) (P60615 whole entry, looked up): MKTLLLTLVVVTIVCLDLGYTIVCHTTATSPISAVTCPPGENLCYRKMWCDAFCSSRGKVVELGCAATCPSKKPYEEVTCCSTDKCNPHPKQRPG
Chain of Epidermal growth factor receptor (Homo sapiens) (P00533 whole entry, looked up): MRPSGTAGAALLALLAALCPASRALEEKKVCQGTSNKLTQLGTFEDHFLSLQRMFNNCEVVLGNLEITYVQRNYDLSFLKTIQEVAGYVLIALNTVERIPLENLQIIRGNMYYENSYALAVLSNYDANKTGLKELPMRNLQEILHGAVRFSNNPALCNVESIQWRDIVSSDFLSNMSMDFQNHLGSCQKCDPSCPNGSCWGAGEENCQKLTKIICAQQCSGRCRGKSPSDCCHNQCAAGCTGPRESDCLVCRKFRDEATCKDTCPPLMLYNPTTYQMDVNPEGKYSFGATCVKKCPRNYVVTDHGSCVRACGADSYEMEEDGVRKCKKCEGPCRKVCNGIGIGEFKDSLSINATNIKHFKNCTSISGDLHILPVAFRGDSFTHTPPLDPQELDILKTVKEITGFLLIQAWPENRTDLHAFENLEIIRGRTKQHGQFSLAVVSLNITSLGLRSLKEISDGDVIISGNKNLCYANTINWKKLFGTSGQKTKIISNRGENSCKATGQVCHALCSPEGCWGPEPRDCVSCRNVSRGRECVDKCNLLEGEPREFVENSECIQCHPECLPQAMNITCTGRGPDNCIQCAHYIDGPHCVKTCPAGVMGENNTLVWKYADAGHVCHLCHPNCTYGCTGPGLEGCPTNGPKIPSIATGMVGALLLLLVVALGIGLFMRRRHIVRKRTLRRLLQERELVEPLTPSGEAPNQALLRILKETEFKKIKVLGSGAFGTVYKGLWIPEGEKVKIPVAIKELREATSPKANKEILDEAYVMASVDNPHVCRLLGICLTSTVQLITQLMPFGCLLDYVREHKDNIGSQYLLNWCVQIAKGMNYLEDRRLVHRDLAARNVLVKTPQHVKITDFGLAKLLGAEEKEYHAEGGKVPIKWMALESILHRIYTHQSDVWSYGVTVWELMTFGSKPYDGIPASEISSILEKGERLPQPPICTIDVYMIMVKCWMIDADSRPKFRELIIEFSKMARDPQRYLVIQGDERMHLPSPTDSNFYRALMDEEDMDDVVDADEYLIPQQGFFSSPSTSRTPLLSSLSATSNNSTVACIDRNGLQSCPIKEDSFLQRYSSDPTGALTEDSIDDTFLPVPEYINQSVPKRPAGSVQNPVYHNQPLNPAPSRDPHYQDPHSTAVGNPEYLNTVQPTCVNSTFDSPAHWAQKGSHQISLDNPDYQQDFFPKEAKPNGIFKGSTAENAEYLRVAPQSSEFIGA
Chain of Fibroblast growth factor 10 (Homo sapiens) (O15520 whole entry, looked up): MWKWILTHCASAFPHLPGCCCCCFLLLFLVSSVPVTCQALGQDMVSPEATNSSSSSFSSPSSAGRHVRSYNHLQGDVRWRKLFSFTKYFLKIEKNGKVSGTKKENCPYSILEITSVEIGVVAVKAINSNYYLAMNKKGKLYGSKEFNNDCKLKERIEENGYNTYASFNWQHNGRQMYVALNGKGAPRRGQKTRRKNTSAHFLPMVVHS

For the molecule `CO[C@H]1O[C@H](CO)[C@@H](OC(=O)Nc2cccc(F)c2)[C@H](OC(=O)Nc2ccc3c(c2)OCO3)[C@@H]1OC(=O)Nc1ccc2c(c1)OCO2`, the composite z-score was determined as 1.13 in experiment [1]; 0.359 in experiment [2]; 0.558 in experiment [3]; 1 in experiment [5]; 1.2 in [6]; 0.0595 in [7]. In addition, the composite z-score in experiment [8] was 1.37; in [9] it was 0.229; in [10] it was 0.663; in experiment [11], 1.5; in [13] it was -0.0699; in [14] it was 0.911. The composite z-score was -1.04 in experiment [15]; 0.0186 in experiment [16]; 0.214 in [17]; 0.724 in [18]; 1.46 in experiment [19]; 1.02 in experiment [20]. Besides, the z-score was -1.13 (inactive) in experiment [4] and -1.14 in [12].
For the molecule `CCCCN1CC=CC23O[C@@H]4/C=C\CCCOC(=O)C4[C@H]2C(=O)N(CCCCCCO)[C@@H]3C1=O` (stereo not given in full), the composite z-score in experiment [1] is 0.502; in [2], -0.196; in experiment [3], 0.663; in [5] it was -0.764; in experiment [6], -0.755; in experiment [7], -1.08. The composite z-score in experiment [8] was -0.451; in [9], -1.75; in [10], 0.627; in experiment [11], 0.528; in experiment [13], -1.53; in experiment [14], -1.12. For the same molecule, the composite z-score is -0.439 in experiment [15]; -0.152 in experiment [16]; 0.0639 in experiment [17]; -0.346 in experiment [18]; 3.21 in [19]; -1.09 in experiment [20]. The z-score in experiment [4] was -1.09 (inactive); in [12] it was 0.284.
In the case of `C=CCC(OC(C)=O)[C@@H]1[C@@H](N(Cc2ccc(-c3ccccc3)cc2)C(=O)Cc2ccc(OC)cc2)c2cc(OCCCO)ccc2N1C(=O)c1ccc2ccccc2c1` (stereo not given in full), the composite z-score in experiment [1] was 0.0435; in [2], 0.0361; in [3] it was -0.002; in experiment [5] it was -0.0566; in [6], -0.0533; in experiment [7] it was -0.0792. Further, the composite z-score in [8] is 0.538; in [9], -0.0863; in experiment [10] it was 1.17; in experiment [11], 0.242; in [13], 0.215; in experiment [14], 0.106. The composite z-score in [15] is 0.335; in experiment [16], -0.122; in experiment [17], -0.153; in [18], -0.57; in experiment [19], 0.748; in experiment [20], 0.284. The z-score was -0.147 (inactive) in [4] and -0.856 in experiment [12].
For `C=C(CCCC)C(=O)CC[C@H](OC(=O)c1ccccc1-c1ccccc1C(=O)O)c1cccc(OCCO)c1`, the composite z-score is 0.642 in experiment [1]; -0.399 in experiment [2]; -0.454 in experiment [3]; -0.282 in experiment [5]; -0.121 in experiment [6]; -0.988 in experiment [7]. Moreover, the composite z-score is -0.578 in experiment [8]; 0.0668 in experiment [9]; 1.33 in experiment [10]; -0.109 in experiment [11]; 0.0292 in [13]; -0.268 in [14]. Further, the composite z-score was -0.832 in experiment [15]; -0.13 in experiment [16]; -0.0866 in experiment [17]; -0.318 in experiment [18]; 0.206 in experiment [19]; -0.0274 in experiment [20]. Further, the z-score is -0.289 (inactive) in experiment [4] and -1.92 in [12].
Take `COCCOC(=O)N1C(=O)[C@@]2(c3cc(C#CC4=CCCCC4)ccc31)[C@H](c1ccc(O)cc1)N1[C@H](c3ccccc3)[C@H](c3ccccc3)OC(=O)[C@H]1[C@@H]2C(=O)N1CCc2cc(OC)c(OC)cc2C1`: the composite z-score in experiment [1] worked out at 0.835; in experiment [2], 0.15; in [3] it was 0.338; in experiment [5] it was 0.415; in [6], 0.202; in [7], 0.0275. In addition, the composite z-score is 0.227 in experiment [8]; 0.0375 in [9]; 0.545 in [10]; 1.06 in [11]; -0.231 in experiment [13]; 1.12 in experiment [14]. Moreover, the composite z-score was 0.516 in experiment [15]; -0.0332 in experiment [16]; 0.0796 in experiment [17]; 0.453 in [18]; 2.23 in experiment [19]; 0.924 in experiment [20]. For the same molecule, the results for the z-score in experiment [4] and in experiment [12] were 0.864 (inactive) and -0.993, respectively.
